# From ChEMBL document CHEMBL3988442, “University of Dundee, Small-Polar-MMV Screening Library” (2021)
# Hit rate of the full screen: of about 48,000 compounds, about 13,000 (27%) showed an effect of 50% or more. This is one part of the list.
# System: Wolbachia pipientis
# Assay: Anti-Wolbachia Cell-Based Screen
# Type: functional
# Set-up: scale not given: in the data most compounds retested in dose-response had high values
# Details: 5 µM
row,Compound,Percent Effect
1,CC(NCCCc1cnn(C)c1)c1ccc(Br)s1 (stereo not drawn),0.1879%
2,O=C(COc1ccccc1N1CCCC1)N1CCN[C@H]2CS(=O)(=O)C[C@H]21,-3.795%
3,Cc1ccnc(NC(=O)c2cncc(C3CCNCC3)n2)c1,117.9%
4,Cc1c(F)cccc1S(=O)(=O)N(C)CC(C)O (stereo not drawn),10.31%
5,CC(C)c1nc(Cn2cncn2)n(-c2ccccn2)n1,-15.87%
6,CN(Cc1nc(CC2CC2)no1)CC1Cc2ccccc2O1 (stereo not drawn),1.11%
7,CN(C)Cc1ccc(NC(=O)c2nccn3ccnc23)cc1,4.692%
8,COc1cc(C(C)NCc2c[nH]nc2C)ccc1OCCO (stereo not drawn),-5.579%
9,CC1c2ncc(Cn3cccn3)n2CCN1S(C)(=O)=O.O=C(O)C(F)(F)F (stereo not drawn),89.72%
10,O=C(N1CCCC(n2cncn2)C1)C1(c2cccc(F)c2)CCCC1 (stereo not drawn),112.9%
11,O=C(CC1CCCO1)Nc1ccc2c(ccn2CCN2CCOCC2)c1 (stereo not drawn),-5.067%
12,Cc1nc(C)n(CC2CCCN(CCc3ccncc3)C2)n1 (stereo not drawn),-0.4528%
13,COCC(=O)Nc1ccc(-c2noc([C@@H]3CCCN3C(C)C)n2)cn1,57.87%
14,CN(C)C(=O)C1CN(Cc2ccc(C#N)cc2)c2ccccc2O1 (stereo not drawn),-2.727%
15,O=C(NC1CCN(C2CC2)CC1)c1[nH]nc(C2CC2)c1Cl,0.5841%
16,N#Cc1ccc(C(=O)N2C[C@@H](CN3CCCC3)C[C@H](CO)C2)cc1,5.863%
17,COCC(C)NC(=O)c1cn(C(C)C)cc2c(=O)[nH]nc1-2 (stereo not drawn),106.6%
18,COCc1cc(NCc2cccnc2Oc2ccc(C)nc2)ncn1,-2.689%
19,Cn1ccnc1C1CCN(C(=O)COCC(F)(F)C(F)F)CC1,-2.138%
20,O=C1Nc2ccccc2NC12CCN(c1cccc(C(F)(F)F)n1)CC2,-10.36%
21,Cl.Nc1nc(Nc2ccccc2)cc(N2CCNCC2)n1,122.8%
22,Cc1ccccc1CNC(=O)N1C[C@H]2C[C@H](C(=O)N(C)C)[C@@H](C1)O2,-3.016%
23,COc1ccc2c(c1)C1(CCN(Cc3nccs3)CC1)N(C)CC2.O=C(O)C(F)(F)F.O=C(O)C(F)(F)F,6.008%
24,COc1ccc2c(c1OC)Cc1c-2nc(N)c(C#N)c1C1CCOC1 (stereo not drawn),97.76%
25,O=C(CN1CCSC2(CCCCC2)C1)NCC(F)(F)F,-26.69%
26,Cc1cccc(NC2CCN(C(=O)Nc3ccncc3)CC2)n1,110.6%

row,Compound,Percent Effect
1,O=C1CC2(CCN(C(=O)c3ccncc3)CC2)Oc2c(Cl)cc(Cl)cc21,113.6%
2,CC(c1cccc(-c2nccn2CCc2ccccn2)c1)N(C)C (stereo not drawn),15.78%
3,Cn1cc(CNC(=O)C2COCC(=O)N2Cc2ccccc2)cn1 (stereo not drawn),-3.917%
4,Cc1nc2ccccc2nc1CN1CCCC1c1c(C)nn(C)c1C (stereo not drawn),2.386%
5,Cc1cc2n(n1)CC(CNCCNC(=O)c1ccc(F)cc1)CN2 (stereo not drawn),-2.749%
6,CCc1c(C(=O)NC2CCS(=O)(=O)C2)cnn1-c1ccc(F)cc1 (stereo not drawn),9.191%
7,Cc1nn(C)c(N2CCOCC2)c1CNC(C)c1cccnc1 (stereo not drawn),-5.13%
8,O=C(c1cnc(-c2cccs2)s1)N1CCCC(n2ccnc2)C1 (stereo not drawn),98.86%
9,COc1ccc(C2(CNC(C)c3nnc(C)o3)CCCCC2)cc1 (stereo not drawn),-5.469%
10,Cc1ccc(NC2CCN(C(=O)CCOCC(F)(F)F)CC2)nn1,69.22%
11,N#Cc1ccc(C(=O)N2CCC(Oc3ccc(C#N)cn3)CC2)cc1,-11.6%
12,CC(NC(=O)c1cc(N2CCNC2=O)ccc1F)c1ccc(F)cc1 (stereo not drawn),-0.5858%
13,Cc1cc(C)nc(N2CCOC(C)(C(=O)N(C)C)C2)n1 (stereo not drawn),205.4%
14,Cn1ccnc1CN1CCN(Cc2ccccc2)[C@@H]2CS(=O)(=O)C[C@@H]21,89.31%
15,CS(=O)(=O)C1CCN(S(=O)(=O)c2ccc(F)c(F)c2)C1 (stereo not drawn),88%
16,COc1ccc(C)cc1CN1CCCC1Cn1nc(C)nc1C (stereo not drawn),2.525%
17,Cc1noc(-c2ccc(N3CCCC(C(=O)O)C3)nc2)n1 (stereo not drawn),-4.979%
18,Cc1nc[nH]c1CN1CCC(C2CCN(CCc3ccccc3)C2)CC1 (stereo not drawn),-8.62%
19,O=C1CC(N(C(=O)c2ccccc2Br)C2CC2)C(=O)N1 (stereo not drawn),-20.12%
20,C[C@@H]1CN(c2nc(N)nc3c2CCC3)CC[C@@]1(O)C1CCC1,-3.571%
21,Cc1noc([C@@]23CCO[C@@H]2CCN(C(=O)c2cc(C)on2)C3)n1,4.569%
22,CCCOC(C)C(=O)N1CCC(O)(c2ccc3nc(C)ccc3c2)CC1 (stereo not drawn),-16.84%
23,CN(C)S(=O)(=O)c1csc(C(=O)N2CCC(C(N)=O)CC2)c1,3.976%
24,COCC(C)NC(=O)Nc1cc(-c2ccccc2C)nn1CCO (stereo not drawn),-26.76%
25,c1ccc(-c2nc(CNCCn3cccn3)cs2)cc1,17.11%
26,CCc1ncc2c(n1)CN(C(=O)CNC(=O)c1ccccc1)C2,27.82%

row,Compound,Percent Effect
1,O=C(CCc1cccs1)NCC1CCCN1c1cccnn1 (stereo not drawn),-0.2437%
2,CCn1nc(C(C)C)cc1C(=O)NCC1CCCN(c2ccccn2)C1 (stereo not drawn),125%
3,CN(C(=O)c1cccc(OCC(F)F)n1)c1ccc2c(c1)CCO2,3.505%
4,CCN1C(=O)CC(c2cccnc2)C12CCN(c1ncc(F)cn1)CC2 (stereo not drawn),-11.62%
5,O=C(CCC1CCCO1)NCCN1CCCCC1 (stereo not drawn),-10.6%
6,COCCN1CCN(CC(=O)N(C)Cc2ccccc2)CC1C (stereo not drawn),2.857%
7,CN1CCC(c2cncc(C(=O)NCc3ccc(F)cc3)n2)CC1,172.3%
8,Cc1nccn1C1CCCN(C(=O)c2ccc3nncn3c2)C1 (stereo not drawn),98.97%
9,Cc1ccnc(NC(=O)CCNC(=O)c2ccccc2Cl)c1,8.062%
10,Cc1nnc(N2CCCC3(CN(c4ccccn4)CCO3)C2)o1.O=C(O)C(F)(F)F (stereo not drawn),102.3%
11,CN(C)C(=O)N1CCN(Cc2nc3ccccc3[nH]2)[C@H]2CS(=O)(=O)C[C@H]21,-17.35%
12,CC(=O)N1CCCCCC1C1CCN(Cc2nc(C3CC3)no2)CC1 (stereo not drawn),-6.899%
13,CN(C)C(=O)N1CCC(C(=O)NCCNc2ncccc2C#N)CC1,-1.068%
14,CC1(C)OC(=O)N(CC(=O)N2CCC(c3ccccc3Cl)C2)C1=O (stereo not drawn),91.31%
15,O=C1CC2(CCSC2)C(=O)N1Cc1ncc(-c2ccccc2)o1 (stereo not drawn),-14.26%
16,CC(C)c1cc(N2CC[C@H](F)C2)n2nccc2n1,-1.052%
17,Cc1ccc(C#N)c(N2CCCC(c3nccn3Cc3cscn3)C2)n1 (stereo not drawn),8.413%
18,CC(=O)NCC(=O)N1CCN(C)c2ncccc2C1,-12.03%
19,Cc1cc(CNC(=O)CCCN2CCCCC2)n(C)n1,-11.62%
20,Cc1cc(-n2cncn2)n2ncnc2n1,116%
21,O=C(O)C(F)(F)F.O=C(O)C(F)(F)F.c1ccc(CN2CCc3ncnc(-c4ccncc4)c3CC2)nc1,-25.56%
22,COc1ccc(CNC(=O)c2nn(C)c3c2CS(=O)(=O)CC3)cc1OC,-2.523%
23,O=C(O)C(F)(F)F.c1ccc(N2CCCC3(COCCN(c4nccs4)C3)C2)nc1 (stereo not drawn),-9.014%
24,CC(=O)N1N=C(c2ccco2)OC1C(=O)NCCc1ccc(F)cc1 (stereo not drawn),117.3%
25,Cn1cccc1C(=O)N1C[C@@H]2C[C@@H](c3nnc(C4CC4)o3)O[C@@H]2C1,104.3%
26,O=C(C1CCCO1)N1CCC2(CC1)COCCN(Cc1ccncc1)C2.O=C(O)C(F)(F)F.O=C(O)C(F)(F)F (stereo not drawn),-9.895%

row,Compound,Percent Effect
1,O=C(c1ccc[nH]1)N1CCC(c2nccn2Cc2ccncc2)CC1,-7.637%
2,Cn1ccnc1C1CCCN(C(=O)c2ccncc2F)C1 (stereo not drawn),111.1%
3,Cc1ccnc(N2CCCC(c3noc(C(C)C)n3)C2)n1 (stereo not drawn),19.69%
4,COc1ccc(CN(C(=O)C2CCCS2)c2ccncc2)cc1 (stereo not drawn),-11.82%
5,CC(O)CNCc1ccccc1C(F)(F)F.Cl (stereo not drawn),-7.899%
6,CCn1cnnc1CNC(=O)C1COc2ccc(Cl)cc2C1 (stereo not drawn),-2.501%
7,CN(CCc1cnn(C)c1)C(=O)C1COc2ccccc2C1 (stereo not drawn),12.32%
8,Cc1ccc(CN2CCCC(c3cncc(C)n3)C2)cn1 (stereo not drawn),118.4%
9,O=C1CNc2ncnc(Nc3cnn(Cc4cccc(F)c4)c3)c2N1,115.2%
10,CCC[C@@H]1CN(C(=O)c2conc2-c2ccccc2)C[C@H]1N(C)C,-6.905%
11,Cl.Cl.OC(CN1CCN(Cc2cc(F)ccc2F)CC1)C1CC1 (stereo not drawn),-0.1352%
12,Cc1ccc(C(=O)NC(C)CN2CCCC2=O)c(=O)[nH]1 (stereo not drawn),-26.01%
13,Cc1ccc2cc(C3(O)CCN(C(=O)CN4CCCC4)CC3)ccc2n1,-0.9065%
14,Cc1nc(CN(C)Cc2cn[nH]c2-c2ccc(F)cc2)c[nH]1,20.15%
15,Cc1nnc(CN(C)C(=O)C(CC(C)C)N2CCCCC2=O)n1C (stereo not drawn),-1.247%
16,CC(C)CN(C)Cc1c[nH]nc1-c1ccc(F)cc1F,-3.52%
17,CCOCC(=O)N1C[C@@H](O)[C@H](NC(C)=O)C1,181%
18,Nc1c(N2CCOCC2)ncnc1N1CCOCC1,121.8%
19,O=C(Cc1ccccn1)N1CCC2(CCCN(CC3CCOCC3)C2)C1 (stereo not drawn),-4.093%
20,Cc1cc(C)c2c(N3CCN(C(=O)N(C)C)CC3)ncnc2n1,111.7%
21,CN(C)c1ccc(CC(=O)N[C@@H]2CCNC[C@H]2O)cc1,-6.485%
22,CCN1C(=O)CCC12CCN(S(=O)(=O)c1ccc(C#N)cc1)CC2,5.403%
23,Cc1cccc(C(=O)N(CC(=O)O)CC(C)C)c1,94.29%
24,COCCC(=O)NC(C)(C(N)=O)c1cccc(Cl)c1 (stereo not drawn),111.9%
25,Cc1nc2sccn2c1C(=O)N1CCc2c(nc(N)[nH]c2=O)C1,-0.7078%
